Screens as filed in PubChem BioAssay.
This is one part of a sample in which hits are shown more often than they occur.
TNAP act mid DEA = human TNAP activation, intermediate phosphate acceptor. P05186. purified TNAP, CDP-star luminescence, 100 mM DEA, 30 min; stronger effect = higher value; scale: 0 levamisole-inhibited, 1 vehicle-only enzyme. 64,000 tested, under 10 active. activation factor at 20 µM;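 active = activation factor of at least 2 at 20 µM, relative to controls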
Target sequence (P05186 whole entry, looked up): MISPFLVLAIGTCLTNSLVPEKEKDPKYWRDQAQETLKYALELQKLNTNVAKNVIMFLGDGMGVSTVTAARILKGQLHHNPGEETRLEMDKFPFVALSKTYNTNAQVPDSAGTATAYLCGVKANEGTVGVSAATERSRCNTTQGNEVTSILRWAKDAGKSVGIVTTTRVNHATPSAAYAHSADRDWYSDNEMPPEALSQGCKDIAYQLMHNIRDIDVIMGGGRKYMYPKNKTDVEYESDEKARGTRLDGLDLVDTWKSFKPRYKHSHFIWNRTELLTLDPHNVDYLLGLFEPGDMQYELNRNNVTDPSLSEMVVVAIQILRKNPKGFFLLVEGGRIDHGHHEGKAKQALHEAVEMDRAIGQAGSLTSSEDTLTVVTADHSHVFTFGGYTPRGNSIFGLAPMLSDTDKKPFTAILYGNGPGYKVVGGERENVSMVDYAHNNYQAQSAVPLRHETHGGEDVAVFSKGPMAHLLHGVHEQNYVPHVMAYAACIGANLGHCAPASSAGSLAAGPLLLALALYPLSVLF
Candida biofilm = kills Candida albicans biofilms | hit rate 0.14% among 85,000 | C. albicans biofilm + clotrimazole, Alamar Blue | inhibition, % at 6 µM;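 active = inhibition above 20%; inactive = inhibition below 20%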;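 note: preformed 24 hr biofilms exposed to compound for 48 hr; 0% = biofilm without compound and 100% = blank killed by clotrimazole plus chlorhexidine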
hDAT+cocaine = modulates human dopamine transporter uptake under cocaine; AID 449768; Q01959; hit rate 1.3% among 110,000; LLC-PK1 hDAT cells, [14C]-dopamine uptake with cocaine IC80; actives deviate in either direction; B-score at 10 µM;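 active = Z score or B-score, a plate-position-corrected score, falls beyond the plate's 99.7% confidence bounds, in either direction; inactive = both scores lie inside the 99.7% bounds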;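 note: scored against the spread of the other compound wells on the same plate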
HePTP inh = inhibitors of human HePTP phosphatase. P35236. AID 521. inhibition, % at 20 µM. hit rate 0.64% among 110,000. recombinant HePTP phosphatase activity, OD absorbance; in the data active = inhibition above about 50%;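 note: plate controls were vehicle for no effect and reference inhibitor for full effect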
D1 allo mod = allosterically modulates the human D1 dopamine receptor. P21728. HEK293 D1, CRE-luciferase, dopamine EC30 potentiation; actives deviate in either direction. B-score at 10 µM. hit rate 5.9% among 58,000;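 active = luminescence count or its row- and column-corrected plate score outside the 99.7% band of the plate's sample wells, on either side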
PLAP activator = activators of human placental alkaline phosphatase. purified PLAP enzyme, luminescent substrate read-out; stronger effect = higher value. activation fold at 20 µM. AID 696. P05187. hit rate 1.2% among 96,000; in the data active = activation fold above about 2
An asterisk follows results filed as active; x = not tested or not shown.

SMILES	TNAP act mid DEA	Candida biofilm	hDAT+cocaine	HePTP inh	D1 allo mod	PLAP activator
CCOC(=O)c1c(C)n(C)c2ccc(OCC(O)CN3CCCCCC3)cc12 (stereo not drawn)	0.9	16	1.5	0	x	1.7
Cc1ccc(-n2c(Cc3ccccc3)nnc2SCC(=O)NNC(=O)Cc2ccccc2)cc1	x	x	1	x	x	2.8*
CS(=O)(=O)c1ccc2nc(NC(=O)/C=C/c3ccc(F)cc3)sc2c1	x	x	x	-13	x	x
CCc1ccccc1N1C(=O)C2C(c3ccccc3Cl)OC3(C(=O)c4ccccc4C3=O)C2C1=O (stereo not drawn)	x	x	x	104*	x	x
CN(C)c1ncnc2c1NC1=C(S2)C(=NCCCC(=O)O)CC(C)(C)C1	x	8	-1.3	x	x	2*
C#CCSc1nc2sc(C)c(C)c2c(=O)n1CC=C	x	x	x	6	x	x
CCOc1ccccc1NC(=O)N1CCC(n2nnc3cc(C)ccc32)CC1	1	-2	2.4*	9	x	1.5
Cc1ccccc1OCCCCN1CCCC1	x	x	x	4	x	x
CC(C)(C)c1csc(NC(=O)c2ccc(Cl)s2)n1	x	4	-2.6*	x	0.62	1.2
COC(=O)c1cc(=O)n(CCc2ccccc2F)c(=Nc2ccc(F)c(Cl)c2)s1	x	10	1.7	x	x	0.7
CC(C)OCCCn1c(-c2ccco2)nc2nc3ccccc3nc21	1	x	x	-4	0.78	1.2
Cc1ccc(CN(C(=O)Cn2nnc3ccccc32)C(C(=O)NCc2ccco2)c2ccc(C)o2)cc1 (stereo not drawn)	x	1	-0.93	x	x	x
O=C(O)CN1C(=O)/C(=C\c2ccc(-c3cccc4c3C(=O)c3ccccc3C4=O)o2)SC1=S	x	x	x	101*	x	x
N#Cc1c(-c2ccc(Cl)cc2)cc(-c2ccccc2)nc1N	x	x	x	-9	x	x
CN(C)c1ccc(-c2c3cc(O)c(=O)cc-3oc3cc(O)c(O)cc23)cc1	x	x	x	103*	x	x
O=C(CN1CCC(n2nnc3ccccc32)CC1)Nc1ccc2c(c1)CCC2	0.9	7	3.1*	7	x	1.4
Cc1ccc(CN2CC34C=CC(O3)C(C(=O)NCc3ccc5c(c3)OCO5)C4C2=O)cc1 (stereo not drawn)	1	-1	-8.1*	-7	x	1.4
COc1ccc(OC)c(NC(=S)N2CCN(c3ccccn3)CC2)c1	x	x	-8.8*	x	x	0.9
CC1=C(C(=O)Nc2ccc(Cl)cc2)C(c2ccccc2F)NC(=O)N1 (stereo not drawn)	x	x	x	-9	x	x
O=C(O)CCSc1nc2ccccc2s1	0.9	4	-0.29	-2	-6.5*	0.9
Cc1ccc(O)c(C2=NNC(O)(C(F)(F)F)C2)c1 (stereo not drawn)	x	5	0.036	x	x	2.2*
Cc1cc(N2CCN(C/C=C/c3ccccc3)CC2)n2c(nc3ccccc32)c1C#N	x	x	x	-2	x	x
COc1ccc(-c2[nH]ncc2-c2ccc3c(c2)OCCO3)c(O)c1	1.4	x	0.87	5	-0.97	2.1*
O=C(O)c1ccc2c(c1)[C@@H]1C=CC[C@@H]1[C@H](c1ccccn1)N2	1	7	-0.46	32	-3.8*	x
CCC1=NN2C(=N)/C(=C/c3ccc(-c4ccc(C(=O)O)cc4)o3)C(=O)N=C2S1	x	x	x	57*	x	x
SMILES	TNAP act mid DEA	Candida biofilm	hDAT+cocaine	HePTP inh	D1 allo mod	PLAP activator
COC(=O)C1=NNC2C(=O)N(Cc3ccccc3)C(=O)C12 (stereo not drawn)	x	x	x	6	x	x
Cc1ccccc1Nc1nnc(SCc2cc([N+](=O)[O-])cc3c2OCOC3)s1	x	x	1.9	x	x	2*
O=C(NC1CCN(Cc2ccccc2)CC1)C1COc2ccccc2O1 (stereo not drawn)	1	1	-0.013	7	-3.9*	1.5
COC(=O)Cc1[nH]nc2c1C(C1C=CCCC1)C(C#N)=C(N)O2 (stereo not drawn)	0.8	1	0.14	5	-1.2	2*
OCc1cn(-c2ccccc2)nc1-c1ccc2c(c1)OCCO2	0.9	4	-1	0	0.045	0.7
CN(C)c1ccc(C2=NN(c3ccc(C=O)cc3)C(c3ccccc3)C2)cc1 (stereo not drawn)	x	x	x	2	x	x
O=C(CCc1ccccc1)Nc1ncn[nH]1	1.7	6	0.023	-2	0.053	2.6*
O=C(O)/C=C/C(=O)Nc1cc([N+](=O)[O-])ccc1F	x	x	x	6	x	x
COc1cc(/C=C2/C(=O)NC(=O)N(c3ccc(C(C)C)cc3)C2=O)cc(Cl)c1O	x	x	x	-6	x	x
CC(C)CNC(=S)NNC(=O)c1ccco1	x	8	-1.3	x	x	x
CCN1CCN(c2cc(C)c3cc(NC(=O)c4ccc(OC)c(OC)c4)ccc3n2)CC1	x	9	2.6*	x	x	1.7
O=[N+]([O-])c1cccc(S(=O)(=O)NCc2cccnc2)c1	x	x	x	0	x	x
